According to PubChem BioAssay AID493165 (National Center for Advancing Translational Sciences (NCATS), 2011):
Active and inactive are the calls of the source. The call rests on the fitted dose curve; in most records, active means well fitted curve in the direction sought with a large enough effect; inactive means no such curve, though single readings can be large or run the other way.

Experiment: Retest of LOPAC molecules that induce DNA re-replication in SW480 adenocarcinoma cells.
Source text: NIH Molecular Libraries Probe Production Network [MLPCN] NIH Chemical Genomics Center [NCGC] MLPCN Grant: Fast Track K99 CA136555 Assay Provider: Melvin DePamphilis, NICHD, NIH Assay Overview Eukaryotic cells normally restrict genome duplication to once per cell division. When this process is aberrant, DNA re-replication occurs when cells reinitiate DNA replication before the first round of replication is complete. DNA re-replication induces the DNA damage response, arrests cell proliferation, and triggers apoptosis. The cell cycle components cyclin A, Cdt-1, Cdc6 and geminin are critical regulators of this process and their misregulation results in DNA re-replication in normal and cancer cells. To identify compounds that induce re-replication in normal cells, an image-based assay was used to measure DNA content of nuclei, as detected by the fluorescent DNA binding dye, Hoechst. Cell nuclei were imaged by a fluorescence scanning plate imager and compounds that induce DNA re-replication were identified by the increase of nuclei with elevated fluorescence intensity.
Assay Protocol Summary For screening, 250 cells in 5 uL/well were dispensed into black clear 1536-well plates (Aurora) using a solenoid-based dispenser. Following transfer of 23 nL compound or DMSO vehicle by a pin tool, the plates were incubated 48 hr at 37 C and 5% CO2. After addition of 1 uL/well Hoescht stain, the plates were incubated 40 min at 37 C, 5% CO2 and total intensity of fluorescent objects (nuclei) were enumerated by an Acumen Explorer Ex3 (TTP LabTech) fluorescence scanning plate imager (405 nm excitation, 500-530 nm emission). Keywords: NIH Roadmap, MLPCN, MLI, MLSMR, qHTS, NCGC, DNA replication, cancer

Row | SMILES | Potency
1 | COc1cc2c(c(OC)c1OC)-c1ccc(OC)c(=O)cc1[C@@H](NC(C)=O)CC2 | 33.7 nM (active)
2 | CC(C)NP(=O)(NC(C)C)OP(=O)(NC(C)C)NC(C)C | inactive
3 | C=C(C)[C@H]1Cc2c(ccc3c2O[C@@H]2COc4cc(OC)c(OC)cc4[C@@H]2C3=O)O1 | 1070 nM (active)
